Compound activity (PubChem BioAssay)
A selection: hits, their analogues and other compounds. The true share with any hit is near 0.9%.
gsp agonist – activates gsp, the McCune-Albright syndrome mutation; gsp mutant cells, cAMP HTRF, 30 min; Potency, µM (series often up to 76.9 µM), usual class: activators; 0.13% of 340,000 active; active = well fitted activation curve with a large enough effect; inconclusive = small, poorly fitted or top-dose-only effect, or another doubt; inactive = no such curve, though single readings can be large or run the other way; cell line not stated here;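 note: phosphodiesterase inhibitor Ro 20-1724 added with compounds to block cAMP breakdown; nearly all actives have a fitted effect of over 60% in size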
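Cells in DMEM/10% FBS with G418 were pretreated with compounds in DMSO plus […] (300 uM stock) for 30 min at 37C. cAMP was measured by HTRF (cAMP-d2 plus anti-cAMP antibody-K) after 30 min at room temperature.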
RXFP1 ag – RXFP1 (human) receptor agonism; AID 2676; Potency, µM (series often up to 57.5 µM), most hits filed as activators; 0.3% of 370,000 active; HEK293T-RXFP1 cAMP TR-FRET, 30 min; response scale: percent of porcine relaxin response, buffer zero; Q9HBX9; active = well fitted activation curve with a large enough effect; inconclusive = small, poorly fitted or top-dose-only effect; note: nearly all actives have a fitted effect of over 60% in size
Target sequence (Q9HBX9 whole entry, looked up): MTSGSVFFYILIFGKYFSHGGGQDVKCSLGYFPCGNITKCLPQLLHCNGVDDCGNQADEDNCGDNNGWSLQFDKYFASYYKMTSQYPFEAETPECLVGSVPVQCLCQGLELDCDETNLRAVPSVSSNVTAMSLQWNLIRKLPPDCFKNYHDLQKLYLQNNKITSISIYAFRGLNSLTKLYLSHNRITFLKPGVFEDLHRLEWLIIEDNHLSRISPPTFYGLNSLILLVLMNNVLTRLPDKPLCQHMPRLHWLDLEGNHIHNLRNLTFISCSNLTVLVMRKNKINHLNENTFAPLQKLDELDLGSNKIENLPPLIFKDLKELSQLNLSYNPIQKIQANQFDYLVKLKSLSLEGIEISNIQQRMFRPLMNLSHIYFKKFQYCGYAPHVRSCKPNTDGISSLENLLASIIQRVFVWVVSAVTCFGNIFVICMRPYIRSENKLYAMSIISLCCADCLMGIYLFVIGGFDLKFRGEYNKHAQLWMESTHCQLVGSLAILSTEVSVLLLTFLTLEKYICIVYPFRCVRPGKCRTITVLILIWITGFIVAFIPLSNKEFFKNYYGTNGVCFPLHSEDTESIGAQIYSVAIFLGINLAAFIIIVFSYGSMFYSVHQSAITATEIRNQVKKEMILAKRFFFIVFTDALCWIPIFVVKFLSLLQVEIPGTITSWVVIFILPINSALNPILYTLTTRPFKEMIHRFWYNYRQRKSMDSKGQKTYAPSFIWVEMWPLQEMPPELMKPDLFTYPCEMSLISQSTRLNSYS
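HEK293T cells stably expressing RXFP1 were pretreated with the PDE4 inhibitor Ro 20174, exposed to compounds for 30 min at 37C, lysed, and cAMP was read by TR-FRET. Data normalized to buffer (basal) and 29 nM porcine relaxin (100%).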
gsp antag – antagonists of gsp mutant (McCune-Albright syndrome); gsp-mutant cells, cAMP HTRF, 30 min; AID 624288; 0.4% of 340,000 active; Potency, µM (highest dose often 76.9 µM), most hits filed as inhibitors; calls by dose curve; cell line not stated here;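 note: intracellular cAMP measured with PDE inhibitor Ro 20-1724 present during compound exposure; nearly all actives have a fitted effect of over 65% in size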
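HTRF cAMP measurement after 30 min RT detection following 30 min, 37C compound treatment alongside […] (added as 300 uM solution) in G418-selected cells seeded at 2000/well and grown 16–24 h.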
RXFP1 antagonist – blocks the human relaxin receptor RXFP1; Q9HBX9; HEK293-RXFP1, relaxin-stimulated cAMP HTRF, 30 min; hits give low values; activity change, negative = inhibition, % at 57.5 µM; 0.59% of 350,000 active;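 active = activity change of -60% or lower, but not beyond a set lower limit; inconclusive = change between -60% and -40%, or beyond the set limit; inactive = change above -40%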
Hits are given with their value; [ ] = another dose, or the depositor's remark.

How did CCOc1ccc(-c2csc(NC(=O)CSC3=NC(=O)CN3C(C)=O)n2)c2ccccc12 do in these assays?
gsp agonist: inactive[15.4 µM]; RXFP1 ag: inactive; gsp antag: inactive; RXFP1 antagonist: inactive

Results for NC(=S)n1[nH]c(-c2ccc([N+](=O)[O-])cc2)c(N=Nc2cccc([N+](=O)[O-])c2)c1=O ?
gsp agonist: inactive; RXFP1 ag: inactive; gsp antag: 14.1µM; RXFP1 antagonist: inactive

How did CCOC(=O)C1CCN(C(=O)c2sc3ncn(CC(=O)N4CCCCC4)c(=O)c3c2C)CC1 do in these assays?
gsp agonist: 16µM; RXFP1 antagonist: inactive

Results for O/C(=C\c1nc2ccccc2nc1/C=C(\O)c1ccccc1)c1ccccc1 ?
gsp agonist: inactive; RXFP1 ag: inactive; gsp antag: inactive; RXFP1 antagonist: -112

How did O=C(C#Cc1ccccc1)c1ccccc1 do in these assays?
gsp agonist: inconclusive; RXFP1 antagonist: -107

Results for CCN1C(=NCCN2CCOCC2)N[C@@H](CCc2ccccc2)C(C(=O)OC)=C1C ?
RXFP1 ag: inactive

What do the screens show for `CCn1c(=O)c2c(nc(C=Cc3ccc(OC)c(OC)c3)n2C)n(CC)c1=O`?
RXFP1 antagonist: inactive

How did Cc1ccc(CNC(=O)CCc2nnc3ccc(N4CCC5(CC4)OCCO5)nn23)cc1 do in these assays?
gsp agonist: inconclusive; RXFP1 ag: 18µM; gsp antag: inactive; RXFP1 antagonist: inactive

How did CCN[C@@H]1C[C@H](N)[C@@H](OC2OC(CN)=CCC2N)[C@H](O)[C@H]1O[C@H]1OC[C@](C)(O)[C@H](NC)[C@H]1O (some centres not stated) do in these assays?
RXFP1 antagonist: inactive

What do the screens show for `CC(=O)Nc1ccc(NC(=O)C2CCN(c3c(NC(C)=O)c(C)nn3-c3ccccc3)CC2)cc1`?
RXFP1 ag: inactive; RXFP1 antagonist: inactive

What do the screens show for `COC(=O)c1c(SCC(=O)Nc2cc(C)cc(C)c2)[nH]c2ccccc2c1=O`?
RXFP1 ag: inactive

What do the screens show for `Cc1ccc(N/C(N)=N/c2nc(C)cc(N3CCCCC3)n2)c(C)c1`?
gsp agonist: inactive[15.4 µM]; RXFP1 ag: inactive; gsp antag: inactive; RXFP1 antagonist: -83

What do the screens show for `CCOc1ccccc1NC(=O)C(C)Sc1cc(-c2ccccc2)nc(C)n1` (configuration not stated)?
RXFP1 ag: inactive; RXFP1 antagonist: inactive

Results for CCN(C(=O)CCN1C(=O)/C(=C/c2ccccc2)SC1=S)C1CCS(=O)(=O)C1 (configuration not stated) ?
gsp agonist: inconclusive; RXFP1 ag: inactive; gsp antag: 28.2µM; RXFP1 antagonist: inactive

How did Cc1ccc(-n2c(=O)c3c4c(sc3n3c(=S)[nH]nc23)CCC4)cc1 do in these assays?
gsp agonist: inactive; RXFP1 ag: inactive; gsp antag: inactive; RXFP1 antagonist: inactive

What do the screens show for `CC(=O)N[C@@H](CO)C(=O)N[C@@H](CC(=O)O)C(=O)N[C@@H](CCCCN)C(=O)N1CCC[C@H]1C(=O)O`?
RXFP1 antagonist: inactive

Results for O=C1c2[nH]nc(-c3ccccc3O)c2C(c2cccc(O)c2)N1Cc1ccncc1 (configuration not stated) ?
RXFP1 ag: inactive; RXFP1 antagonist: inactive

What do the screens show for `Cc1cccc(N2C(=O)CCSC23C(=O)N(Cc2ccc(F)cc2)c2ccccc23)c1` (configuration not stated)?
RXFP1 ag: inactive; RXFP1 antagonist: -63

Results for Cc1onc(-c2ccccc2Cl)c1C(=O)Oc1ccc(Cl)cc1Cl ?
RXFP1 ag: inactive; RXFP1 antagonist: -77.7

How did CCOc1ccc(NC(=O)Cn2sc3nc(C)cc(C)c3c2=O)cc1 do in these assays?
gsp agonist: inactive[15.4 µM]; RXFP1 ag: inactive; gsp antag: inactive; RXFP1 antagonist: -66

What do the screens show for `N#C/C(=C/c1ccc(Sc2nc3ccccc3[nH]2)o1)c1cccc(F)c1`?
gsp agonist: inactive; RXFP1 ag: inactive; gsp antag: 35.5µM; RXFP1 antagonist: inactive

Results for CC(c1ccccc1)N1CCC(CNC(=S)Nc2cccc(Cl)c2)C1 (configuration not stated) ?
gsp agonist: 28µM; RXFP1 ag: inactive; gsp antag: inactive; RXFP1 antagonist: inconclusive

How did COc1ccc(OC)c(NC(=O)COC(=O)c2n[nH]c3ccccc23)c1 do in these assays?
gsp agonist: inactive; RXFP1 ag: inactive; gsp antag: 45µM; RXFP1 antagonist: inactive

Results for COc1ccc(-c2nnc(SCC(=O)NC3CCCC3)nc2-c2ccc(OC)c(OC)c2)cc1OC ?
RXFP1 ag: inactive; RXFP1 antagonist: -70.4

Results for O=C(Nc1ccc2nc(SCC(=O)N3CCc4ccccc43)sc2c1)c1ccc(F)cc1 ?
RXFP1 ag: inactive; RXFP1 antagonist: inactive

How did O=C(CCS(=O)(=O)c1ccccc1)Nc1cccc(-c2nc3ccccc3s2)c1 do in these assays?
gsp agonist: inactive; RXFP1 ag: inactive; gsp antag: 40µM; RXFP1 antagonist: inconclusive

What do the screens show for `COc1ccc(NC(=S)NC(=O)/C=C/c2ccco2)c(OC)c1`?
gsp agonist: inactive; RXFP1 ag: inactive; gsp antag: inconclusive; RXFP1 antagonist: -80.5

What do the screens show for `Cc1cc(NC(=S)N(Cc2cccc(Br)c2)CC2CCC(C(=O)O)CC2)ccc1Cl` (configuration not stated)?
gsp agonist: inactive; RXFP1 ag: inactive; gsp antag: 28µM; RXFP1 antagonist: inactive

How did COc1ccc(C(=O)c2ccccc2)c2c(O)ccc(C(=O)c3ccccc3)c12 do in these assays?
gsp agonist: inactive; RXFP1 ag: inactive; gsp antag: 28µM; RXFP1 antagonist: inactive

Results for CC1(C)CC(=O)C2=C(C1)N1C(=C(C#N)C2c2ccc(Cl)cc2)N=C(N)c2ccccc21 (configuration not stated) ?
gsp agonist: inactive; RXFP1 ag: inactive; gsp antag: 35.5µM; RXFP1 antagonist: inconclusive

What do the screens show for `CC(C)c1ccc2c(c1)C(N1CCNCC1)Cc1ccc(F)cc1S2` (configuration not stated)?
gsp agonist: inactive; gsp antag: inactive; RXFP1 antagonist: -71.7

How did CCCN1C(=O)/C(=C/c2c(NCCCOCC)nc3c(C)cccn3c2=O)SC1=S do in these assays?
gsp agonist: inactive; RXFP1 ag: inactive; gsp antag: inactive; RXFP1 antagonist: inactive

What do the screens show for `O=C(CCCl)NCCc1ccccc1`?
RXFP1 antagonist: inactive

What do the screens show for `CC1CCc2c(sc3nc(-c4cc5ccccc5oc4=O)nc(Cl)c23)C1` (configuration not stated)?
RXFP1 ag: inactive

How did CCOC(=O)c1cnc2ccc(OC)cc2c1NCc1ccccc1 do in these assays?
gsp agonist: inconclusive; RXFP1 ag: inactive; gsp antag: inactive

Results for Cc1ccccc1N1CCN(Cc2ccc(Br)o2)CC1 ?
gsp agonist: inactive[15.4 µM]; RXFP1 ag: inactive; gsp antag: inactive; RXFP1 antagonist: -65

How did COc1cc(C2c3c(oc4ccccc4c3=O)C(=O)N2c2nccs2)ccc1O (configuration not stated) do in these assays?
gsp agonist: inactive[15.4 µM]; RXFP1 ag: inactive; gsp antag: inactive; RXFP1 antagonist: -105
